# Test results reported in PubChem BioAssay.
# Active and inactive are the calls of the source. Unless noted, no rule for the calls is given here.
# How the values were obtained:
# [1] = tested on: Wnt5a (protein binding on small-molecule microarray); assay: small molecules binding Wnt5a protein – biophysical, small-molecule microarray, 635/667 nm fluorescence, primary screen (AID 1142); settings: 635 nm fluorescence, higher = more signal;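 also: fluorescence read at 667 nm with signal to noise per printed feature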
# [2] = ATP-based viability of Huh7 replicon cells – cell-based, CellTiter-Glo luminescence, basal, 48 h, cytotoxicity control for HCV replication inhibitor project, primary screen (AID 1143); settings: higher = more signal, called active from +8 up or from −8 down;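 also: Huh7 hepatoma cells carrying a hepatitis C replication reporter with no stimulus; test concentration not given here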
# [3] = Pseudomonas biofilm growth suppression – PAO1 strain, BacTiter-Glo luminescence, LB-PBS, primary screen (AID 1144); settings: P. aeruginosa PAO1 biofilm, 12 h, higher = more signal
# [4] = basal CRE-LacZ reporter activity in PC12 – cell-based, unstimulated, primary screen (AID 1145); settings: no forskolin, luminescence, 4.5 h, higher = more signal, called active from +8 up or from −8 down
# [5] = forskolin-driven CRE-LacZ activity in PC12 – cell-based, CRE-LacZ reporter, forskolin-stimulated, primary screen (AID 1146); settings: luminescence, 4.5 h, higher = more signal, called active from +8 up or from −8 down;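 also: PC12 cells with 6xCRE LacZ reporter stimulated by forskolin 10 µM; beta-galactosidase reporter signal reflecting CREB driven transcription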
# [6] = molecular target: Streptavidin (Streptomyces avidinii) (UniProt P22629); assay: compounds binding control protein streptavidin – biophysical, small-molecule microarray, 635/667 nm fluorescence, artefact control for SMM compound annotation, primary screen (AID 1147); settings: higher = more signal;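 also: signal reflects streptavidin binding to arrayed compounds as a control protein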
# [7] = probe aInhba binding on compound microarray – biochemical, small-molecule microarray, 635/667 nm fluorescence, primary screen (AID 1148); settings: higher = more signal;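 also: score merges 667nm spot fluorescence with signal-to-noise for antibody binding to printed compounds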
# [8] = molecular target: Torsin-1A (Homo sapiens) (UniProt O14656); assay: TOR1A wild-type binding on microarray – cell lysate, small-molecule microarray, lysate, 635/667 nm, primary screen (AID 1149); settings: COS7 hTOR1A-WT lysate, 635 nm fluorescence, higher = more signal
# [9] = molecular target: Torsin-1A (Homo sapiens) (UniProt O14656); assay: torsin A mutant lysate binding on microarrays – cell lysate, small-molecule microarray, COS7 lysate, 635/667 nm fluorescence, primary screen (AID 1150); settings: COS7 hTOR1A mutant lysate, 635 nm fluorescence, higher = more signal;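 also: score pools 667 nm emission and signal to noise measuring lysate protein binding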
# [10] = tested on: Sonic hedgehog protein (Shh); assay: Sonic hedgehog microarray binding compounds – biochemical, small-molecule microarray, 635/667 nm fluorescence, primary screen (AID 1151); settings: 635 nm fluorescence, higher = more signal;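 also: Shh protein binding to compounds spotted on small-molecule microarray slides; score combines spot fluorescence intensity with signal-to-noise across triplicate slides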
# [11] = optical density shifts of acrAB sulA E. coli – strain DRC41, OD650, 48 h, E. coli filamentation inducer project, primary screen (AID 1152); settings: higher = more signal, called active from +8 up or from −8 down;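 also: E. coli MC1000 strain DRC41 lacking acrAB efflux pump and sulA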
# [12] = probe aLefty1 binding on compound microarray – biochemical, small-molecule microarray, 635/667 nm fluorescence, primary screen (AID 1153); settings: higher = more signal;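 also: score merges spot fluorescence with signal-to-noise ratio from the scanned slide images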
# [13] = plasmodial surface anion channel blockers, osmotic lysis – cell-based, P. falciparum Indochina, OD700, 1 h, primary screen (AID 1154); settings: P. falciparum Indochina infected RBC osmotic lysis, higher = more signal, called active from +8 up or from −8 down
# [14] = plasmodial surface anion channel blockers, osmotic lysis – cell-based, P. falciparum Indochina, OD700, 2 h, primary screen (AID 1155);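 also: lysis reports solute entry through the parasite surface anion channel PSAC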; settings: P. falciparum Indochina infected erythrocytes, higher = more signal, called active from +8 up or from −8 down
# [15] = changes in parasitized red cell lysis, either direction – P. falciparum Indochina, OD700, 3 h, PSAC antagonist project, primary screen (AID 1156); settings: P. falciparum-infected erythrocytes, osmotic lysis, higher = more signal, called active from +8 up or from −8 down
# [16] = plasmodial surface anion channel blockers, osmotic lysis – cell-based, P. falciparum Indochina, OD700, 18 h, primary screen (AID 1157); settings: P. falciparum Indochina infected erythrocytes, osmotic lysis OD700, 18 h; higher = more signal, called active from +8 up or from −8 down
# [17] = S6 kinase pathway phospho-S6 level changes – cell-based, A549, cytoblot, luminescence, serum-stimulated, primary screen (AID 1158); settings: 5 h, higher = more signal;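 also: serum-stimulated A549 lung adenocarcinoma cells; signal is phosphorylated S6 detected by cytoblot immunostaining with HRP secondary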
# [18] = molecular target: NADPH oxidase 2 (Homo sapiens) (UniProt P04839); assay: compounds shifting NOX2 Amplex Red fluorescence – cell-based, HEK293-NOX2, PMA-stimulated, NOX inhibitor project, primary screen (AID 1159); settings: 45 min, higher = more signal, called active from +8 up or from −8 down; also: test concentration not given here
# [19] = molecular target: NADPH oxidase 4 (Homo sapiens) (UniProt Q9NPH5); assay: compounds shifting NOX4 Amplex Red fluorescence – cell-based, HEK293-NOX4, tetracycline-induced, NOX inhibitor project, primary screen (AID 1160); settings: HEK293-NOX4, Amplex Red H2O2 fluorescence, 45 min; higher = more signal, called active from +8 up or from −8 down
# [20] = molecular target: NADPH oxidase 5 (Homo sapiens) (UniProt Q96PH1); assay: compounds shifting NOX5 Amplex Red fluorescence – cell-based, HEK293-NOX5, NOX inhibitor project, primary screen (AID 1161); settings: HEK293-NOX5, ionomycin, 45 min, higher = more signal
# NADPH oxidase 5 (Homo sapiens), sequence (Q96PH1 whole entry, looked up): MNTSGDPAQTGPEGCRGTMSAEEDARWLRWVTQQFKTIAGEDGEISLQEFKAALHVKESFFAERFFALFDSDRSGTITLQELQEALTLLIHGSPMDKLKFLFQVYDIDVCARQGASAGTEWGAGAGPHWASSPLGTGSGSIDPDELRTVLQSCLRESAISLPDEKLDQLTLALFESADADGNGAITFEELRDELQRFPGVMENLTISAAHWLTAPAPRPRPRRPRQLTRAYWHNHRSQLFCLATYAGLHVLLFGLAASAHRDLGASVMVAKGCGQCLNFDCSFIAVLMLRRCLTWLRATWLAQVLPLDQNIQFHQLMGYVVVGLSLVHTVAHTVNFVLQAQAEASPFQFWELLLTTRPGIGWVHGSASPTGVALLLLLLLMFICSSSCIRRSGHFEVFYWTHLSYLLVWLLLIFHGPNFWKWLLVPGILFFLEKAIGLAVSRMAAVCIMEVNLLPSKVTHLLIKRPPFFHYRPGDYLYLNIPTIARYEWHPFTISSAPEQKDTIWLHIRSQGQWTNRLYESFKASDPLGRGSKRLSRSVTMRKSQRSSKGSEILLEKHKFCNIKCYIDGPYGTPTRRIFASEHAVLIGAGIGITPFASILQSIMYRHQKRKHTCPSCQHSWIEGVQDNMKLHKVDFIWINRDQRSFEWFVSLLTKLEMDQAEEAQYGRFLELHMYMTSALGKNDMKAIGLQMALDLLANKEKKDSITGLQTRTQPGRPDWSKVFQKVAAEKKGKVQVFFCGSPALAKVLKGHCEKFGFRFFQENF
# NADPH oxidase 2 (Homo sapiens), sequence (P04839 whole entry, looked up): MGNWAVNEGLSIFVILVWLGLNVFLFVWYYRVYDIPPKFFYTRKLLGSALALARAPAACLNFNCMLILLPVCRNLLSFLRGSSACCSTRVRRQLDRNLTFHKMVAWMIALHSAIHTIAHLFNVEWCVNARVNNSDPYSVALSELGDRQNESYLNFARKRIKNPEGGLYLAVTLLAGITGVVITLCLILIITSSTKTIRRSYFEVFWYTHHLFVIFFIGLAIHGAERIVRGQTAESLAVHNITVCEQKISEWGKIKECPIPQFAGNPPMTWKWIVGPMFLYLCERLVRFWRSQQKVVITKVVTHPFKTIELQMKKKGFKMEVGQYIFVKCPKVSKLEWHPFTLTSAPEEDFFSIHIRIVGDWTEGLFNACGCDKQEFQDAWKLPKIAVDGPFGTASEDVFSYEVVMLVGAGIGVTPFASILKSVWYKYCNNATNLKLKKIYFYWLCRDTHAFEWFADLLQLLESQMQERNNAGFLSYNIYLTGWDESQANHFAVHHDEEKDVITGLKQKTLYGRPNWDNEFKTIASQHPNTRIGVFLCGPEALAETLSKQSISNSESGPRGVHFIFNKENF
# NADPH oxidase 4 (Homo sapiens), sequence (Q9NPH5 whole entry, looked up): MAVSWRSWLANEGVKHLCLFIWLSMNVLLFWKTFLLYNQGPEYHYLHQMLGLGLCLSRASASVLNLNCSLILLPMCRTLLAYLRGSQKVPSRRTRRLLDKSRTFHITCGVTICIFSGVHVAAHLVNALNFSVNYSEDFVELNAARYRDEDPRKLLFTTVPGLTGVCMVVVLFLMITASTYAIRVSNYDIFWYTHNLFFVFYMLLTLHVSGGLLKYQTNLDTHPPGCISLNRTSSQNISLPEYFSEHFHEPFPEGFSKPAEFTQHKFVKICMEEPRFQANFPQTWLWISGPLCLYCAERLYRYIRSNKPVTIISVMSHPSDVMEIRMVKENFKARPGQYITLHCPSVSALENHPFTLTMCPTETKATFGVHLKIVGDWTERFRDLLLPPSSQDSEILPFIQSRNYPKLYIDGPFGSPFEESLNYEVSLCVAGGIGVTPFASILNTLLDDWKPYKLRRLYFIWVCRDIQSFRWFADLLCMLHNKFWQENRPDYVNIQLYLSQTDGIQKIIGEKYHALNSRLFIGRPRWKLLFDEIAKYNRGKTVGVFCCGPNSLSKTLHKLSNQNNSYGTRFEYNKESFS
# Streptavidin (Streptomyces avidinii), sequence (P22629 whole entry, looked up): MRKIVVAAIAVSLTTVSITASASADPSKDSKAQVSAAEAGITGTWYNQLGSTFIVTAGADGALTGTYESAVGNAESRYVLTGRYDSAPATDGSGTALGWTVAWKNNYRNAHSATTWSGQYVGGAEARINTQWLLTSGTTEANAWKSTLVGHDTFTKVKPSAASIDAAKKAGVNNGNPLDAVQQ
# Torsin-1A (Homo sapiens), sequence (O14656 whole entry, looked up): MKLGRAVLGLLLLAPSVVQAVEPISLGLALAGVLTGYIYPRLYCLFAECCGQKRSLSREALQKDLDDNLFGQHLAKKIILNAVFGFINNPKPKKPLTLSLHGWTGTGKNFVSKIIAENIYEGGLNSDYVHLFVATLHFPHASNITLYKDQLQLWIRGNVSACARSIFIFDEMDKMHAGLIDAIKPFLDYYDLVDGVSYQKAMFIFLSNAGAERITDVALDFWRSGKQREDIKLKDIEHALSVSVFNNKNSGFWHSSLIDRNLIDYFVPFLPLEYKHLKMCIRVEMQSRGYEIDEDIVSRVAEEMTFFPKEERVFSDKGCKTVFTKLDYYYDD
SMILES,composite z-score [1],z-score [2],z-score [3],z-score [4],z-score [5],composite z-score [6],composite z-score [7],composite z-score [8],composite z-score [9],composite z-score [10],z-score [11],composite z-score [12],z-score [13],z-score [14],z-score [15],z-score [16],z-score [17],z-score [18],z-score [19],z-score [20]
[N-]=[N+]=Nc1ccccc1[C@H]1OC(c2ccc(OCCCO)cc2)=N[C@@]1(Cc1ccccc1)C(=O)N1CCCCC1,1.57,-3.95 (inactive),-0.21 (inactive),0.722 (inactive),-0.585 (inactive),1.16,0.395,0.728,0.373,0.021,0.546 (inactive),0.51,31.2 (active),27.9 (active),2.35 (inactive),8.26 (active),0.583,-1.52 (inactive),0.804 (inactive),1.62
NCCCCCNC(=O)[C@@H]1C[C@@H]2C(=O)NCC(=O)N2[C@@H]1c1cccc(OCCO)c1,0.468,0.267 (inactive),0.771 (inactive),-0.667 (inactive),-0.496 (inactive),0.519,0.188,0.666,0.59,1.29,1.81 (inactive),0.165,2.11 (inactive),0.282 (inactive),-0.874 (inactive),0.154 (inactive),0.121,1.44 (inactive),-0.373 (inactive),2.89
C=C(COC)/C(=C/C[C@H](OC(C)=O)c1ccc(OCCO)cc1)c1cc(C(=O)OC)ccc1OC,0.39,-0.519 (inactive),-0.339 (inactive),13.8 (active),0.696 (inactive),-0.313,0.0566,2.01,0.524,1.92,1.28 (inactive),0.188,24.8 (active),7.54 (inactive),2.08 (inactive),1.14 (inactive),0.497,1.6 (inactive),1.03 (inactive),-1.34
COC(=O)[C@@]1(Cc2ccc(F)cc2)[C@H]2c3cc(C(=O)N4CCCC4)n(CCc4ccc(O)c(O)c4)c3C[C@H]2CN1C(=O)c1ccccc1,1.2,-1.78 (inactive),-0.809 (inactive),3.05 (inactive),-0.268 (inactive),-0.185,1.24,0.0585,0.0389,-0.987,-1.04 (inactive),1.09,2.9 (inactive),0.5 (inactive),0.718 (inactive),0.936 (inactive),-0.243,-4.14 (inactive),-7.52 (inactive),-6.63
[N-]=[N+]=NCc1ccccc1[C@H]1OC(c2ccc(OCCCO)cc2)=N[C@@]1(CCS(=O)(=O)c1ccccc1)C(=O)NCC(O)CO (stereo not given in full),0.914,-0.119 (inactive),-1.53 (inactive),1.99 (inactive),-0.75 (inactive),1.2,0.257,0.662,1.41,-0.276,-0.0559 (inactive),0.675,27.1 (active),21.1 (active),2.23 (inactive),2.78 (inactive),0.123,1.47 (inactive),1.1 (inactive),1.64
C=CC1c2cc(O)c(OC)cc2CCN1Cc1cc2c(cc1Br)OCO2 (stereo not given),-0.158,-5.24 (inactive),0.0937 (inactive),0.299 (inactive),0.962 (inactive),-0.361,-0.128,1.34,0.587,0.672,-1.93 (inactive),0.274,15.1 (active),3.15 (inactive),1.57 (inactive),1.01 (inactive),0.0469,-6.22 (inactive),-3.87 (inactive),-4.16
NC(=O)N1C(=O)C2C(C1=O)C1C=C(CCCO)C2C(c2cccs2)N1Cc1cccc(OC(F)(F)F)c1 (stereo not given),-0.0995,-2.32 (inactive),0.818 (inactive),0.0704 (inactive),-0.461 (inactive),0.035,-0.114,0.726,0.981,1.4,-0.19 (inactive),0.135,8.85 (active),1.42 (inactive),-0.569 (inactive),0.872 (inactive),0.323,2.15 (inactive),0.0752 (inactive),-1.12
COCCOC(=O)N1C(=O)[C@@]2(c3cc(C#CC4=CCCCC4)ccc31)[C@H](c1ccccc1OCCO)N1[C@H](c3ccccc3)[C@H](c3ccccc3)OC(=O)[C@H]1[C@@H]2C(=O)Nc1nc2ccccc2s1,0.632,-2.06 (inactive),0.305 (inactive),-0.0526 (inactive),0.687 (inactive),0.827,0.0497,0.881,0.344,1.27,-0.541 (inactive),0.287,3.53 (inactive),1.72 (inactive),-0.507 (inactive),1.54 (inactive),-0.168,1.59 (inactive),0.571 (inactive),1.41
COC(=O)C(CC#Cc1ccc2c(c1)[C@]1(C(=O)N2)[C@H](C(=O)N2CCN(c3ncccn3)CC2)[C@H]2C(=O)O[C@H](c3ccccc3)[C@H](c3ccccc3)N2[C@@H]1c1ccc(OCCO)cc1)C(=O)OC,0.545,-1.02 (inactive),-0.99 (inactive),-0.671 (inactive),-0.772 (inactive),0.736,0.109,0.393,0.798,2.23,0.454 (inactive),0.2,11 (active),2.86 (inactive),1.03 (inactive),1.4 (inactive),0.311,1.36 (inactive),0.504 (inactive),1.53
COC(=O)[C@@]1(Cc2ccccc2)[C@@H]2C(=CC(=O)[C@H]2CC(=O)C(=O)N(C)C)CN1C(=O)c1ccccc1,0.117,-2.86 (inactive),0.421 (inactive),0.0075 (inactive),0.087 (inactive),-0.0043,0.308,0.2,0.239,-0.2,0.174 (inactive),0.0093,4.6 (inactive),0.329 (inactive),0.864 (inactive),0.664 (inactive),-0.52,-0.0425 (inactive),0.705 (inactive),0.16
